# Where “and” joins values, the source holds several entries; their conditions need not be identical. Identical values can stand only once. Like-named read-outs stand apart in the source and are kept apart here.
# Key:
# [1] = test system: PRKCI; conditions: concentration: 1 μM, replicates: in singlicate, n = 1
# [2] = test system: PRKCQ; conditions: concentration: 1 μM, replicates: in singlicate, n = 1
# [3] = test system: PRKD1; conditions: concentration: 1 μM, replicates: in singlicate, n = 1
# [4] = test system: PRKD2; conditions: concentration: 1 μM, replicates: in singlicate, n = 1
# [5] = test system: PRKD3; conditions: concentration: 1 μM, replicates: in singlicate; n = 1
# [6] = test system: PRKG1; conditions: concentration: 1 μM, replicates: in singlicate, n = 1
# [7] = test system: PRKG2; conditions: concentration: 1 μM, replicates: in singlicate, n = 1
# [8] = test system: T1, PRKR; conditions: concentration: 1 μM, replicates: in singlicate, n = 1
# T1 construct: gene EIF2AK2
# [9] = test system: PRKX; conditions: concentration: 1 μM, replicates: in singlicate, n = 1
# [10] = test system: PRP4; conditions: concentration: 1 μM, replicates: in singlicate, n = 1
# [11] = test system: T2, PYK2; conditions: concentration: 1 μM, replicates: in singlicate, n = 1
# T2 construct: gene PTK2B
# [12] = test system: QSK; conditions: concentration: 1 μM, replicates: in singlicate, n = 1
# [13] = test system: RAF1; conditions: concentration: 1 μM, replicates: in singlicate, n = 1
# [14] = test system: RET; conditions: concentration: 1 μM, replicates: in singlicate; n = 1
# [15] = test system: RIOK1; conditions: concentration: 1 μM, replicates: in singlicate, n = 1
# [16] = test system: RIOK2; conditions: concentration: 1 μM, replicates: in singlicate; n = 1
# [17] = test system: RIOK3; conditions: concentration: 1 μM, replicates: in singlicate; n = 1
# [18] = test system: RIPK1; conditions: concentration: 1 μM, replicates: in singlicate, n = 1
# [19] = test system: RIPK2; conditions: concentration: 1 μM, replicates: in singlicate, n = 1
# [20] = test system: RIPK4; conditions: concentration: 1 μM, replicates: in singlicate, n = 1
# 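Note: KINOMEscan kinase panel screen.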
smiles,measurement,setting,value
O=C(Nc1cccc(-c2nn3ncccc3c2-c2ccnc(Nc3cccc(C(F)(F)F)c3)n2)c1)c1c(F)cccc1F [GSK299495],%Inh,[1],19%
same,%Inh,[2],49%
same,%Inh,[3],16%
same,%Inh,[4],0%
same,%Inh,[5],14%
same,%Inh,[6],0%
same,%Inh,[7],0%
same,%Inh,[8],0%
same,%Inh,[9],0%
same,%Inh,[10],71%
same,%Inh,[11],23%
same,%Inh,[12],9%
same,%Inh,[13],86%
same,%Inh,[14],64%
same,%Inh,[15],22%
same,%Inh,[16],0%
same,%Inh,[17],0%
same,%Inh,[18],8%
same,%Inh,[19],86%
same,%Inh,[20],15%
COc1ccc(Nc2nccc(N3CCC(NC(=O)Nc4cccc(C(C)=O)c4)C3)n2)cc1 (stereo not drawn) [GSK1379731],%Inh,[1],18%
same,%Inh,[2],18%
same,%Inh,[3],0%
same,%Inh,[4],11%
same,%Inh,[5],7%
same,%Inh,[6],0%
same,%Inh,[7],0%
same,%Inh,[8],0%
same,%Inh,[9],24%
same,%Inh,[10],0%
same,%Inh,[11],0%
same,%Inh,[12],0%
same,%Inh,[13],0%
same,%Inh,[14],0%
same,%Inh,[15],42%
same,%Inh,[16],0%
same,%Inh,[17],24%
same,%Inh,[18],0%
same,%Inh,[19],39%
same,%Inh,[20],0%
CN(C1=C(c2ccccc2)C(=O)NC1=O)c1ccccc1 [SB-334860],%Inh,[1],33%
same,%Inh,[2],7%
same,%Inh,[3],0%
same,%Inh,[4],14%
same,%Inh,[5],25%
same,%Inh,[6],0%
same,%Inh,[7],16%
same,%Inh,[8],17%
same,%Inh,[9],2%
same,%Inh,[10],0%
same,%Inh,[11],0%
same,%Inh,[12],0%
same,%Inh,[13],18%
same,%Inh,[14],0%
same,%Inh,[15],0%
same,%Inh,[16],4%
same,%Inh,[17],0%
same,%Inh,[18],30%
same,%Inh,[19],44%
same,%Inh,[20],20%
COc1ccc(CNC(=O)NC2CCN(c3ccnc(Nc4ccc(OC)cc4)n3)C2)cc1 (stereo not drawn) [GSK1379727],%Inh,[1],12%
same,%Inh,[2],0%
same,%Inh,[3],0%
same,%Inh,[4],8%
same,%Inh,[5],0%
same,%Inh,[6],0%
same,%Inh,[7],0%
same,%Inh,[8],0%
same,%Inh,[9],11%
same,%Inh,[10],23%
same,%Inh,[11],1%
same,%Inh,[12],0%
same,%Inh,[13],12%
same,%Inh,[14],15%
same,%Inh,[15],8%
same,%Inh,[16],0%
same,%Inh,[17],18%
same,%Inh,[18],50%
same,%Inh,[19],0%
same,%Inh,[20],0%
Cn1cc(-c2ccc3c(c2)CCN3C(=O)Cc2ccccc2Cl)c2c(N)ncnc21 [GSK2608885],%Inh,[1],10%
same,%Inh,[2],83%
same,%Inh,[3],0%
same,%Inh,[4],47%
same,%Inh,[5],54%
same,%Inh,[6],0%
same,%Inh,[7],0%
same,%Inh,[8],0%
same,%Inh,[9],19%
same,%Inh,[10],8%
same,%Inh,[11],38%
same,%Inh,[12],23%
same,%Inh,[13],94.9%
same,%Inh,[14],99.9%
same,%Inh,[15],23%
same,%Inh,[16],0%
same,%Inh,[17],21%
same,%Inh,[18],0%
same,%Inh,[19],99.4%
same,%Inh,[20],0%
CC(C)(CN)c1nc(-c2ccc(Cl)c(O)c2)c(-c2ccncc2)[nH]1.O=C(O)C(F)(F)F [SB-477794],%Inh,[1]; 1 µM,97.5% and 97.8%
same,%Inh,[2]; 1 µM,75% and 76%
same,%Inh,[3]; 1 µM,92.4% and 93.9%
same,%Inh,[4]; 1 µM,89% and 91.8%
same,%Inh,[5],100%
same,%Inh,[6]; 1 µM,0% and 20%
same,%Inh,[7]; 1 µM,0% and 10%
same,%Inh,[8]; 1 µM,0% and 12%
same,%Inh,[9]; 1 µM,21% and 22%
same,%Inh,[10]; 1 µM,69% and 33%
same,%Inh,[11]; 1 µM,0% and 17%
same,%Inh,[12]; 1 µM,91.5% and 86%
same,%Inh,[13]; 1 µM,98.5% and 95.1%
same,%Inh,[14],99.9%
same,%Inh,[15]; 1 µM,0% and 1%
same,%Inh,[16],0%
same,%Inh,[17],0%
same,%Inh,[18]; 1 µM,2% and 0%
same,%Inh,[19]; 1 µM,92.7% and 90%
same,%Inh,[20]; 1 µM,36% and 5%

# Reference: PMC5540273 (PLoS ONE, 2017)
